These results are taken from PubChem BioAssay (NCI).

What all share (assay): NCI-60 one-dose screen, 48 h (100 = growth as untreated, 0 = no growth, -100 = all killed)
What all share (conditions): 10 µM unless noted

Test [1] relates to SR leukemia.
Test [2] deals with RPMI-8226 leukemia.
For test [3], the system named is OVCAR-8 ovarian.
For test [4], the system named is OVCAR-5 ovarian.
Test [5] has as its system OVCAR-4 ovarian.
Test [6] relates to SK-OV-3 ovarian.
In test [7] the test system is IGROV1 ovarian.
The subject of test [8] is OVCAR-3 ovarian.
Test [9] relates to HS 578T breast.
Test [10] has as its system NCI/ADR-RES ovarian.
Test [11] has as its system T-47D breast.
Test [12] has as its system BT-549 breast.
For test [13], the system named is MDA-MB-435 melanoma.
In test [14] the test system is SW-620 colon.
The subject of test [15] is MCF7 breast.
Test [16] has as its system HCC-2998 colon.
For test [17], the system named is KM12 colon.
Test [18] deals with HCT-116 colon.

This is part of a sample that, as a whole, favours compounds with a hit. Of some 83,000 tested, about 20% had one in any assay.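 Percent growth is the endpoint: 0 to 100 indicates growth inhibition (40 means 60% inhibition), 0 means no net growth, and negative values indicate cell death.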 Unmarked numbers belong to inactive results. Calls of active or inactive are those of the source. How the source made its calls: active means growth percent below 10; inactive means the rest.

As for `CCOC(=O)CN1/C(=N/c2sc3c(c2C(=O)OCC)CCN(C(=O)OCC)C3)SC(=O)/C1=C\C(=O)OC`, the growth is 29.8% in test [1]; -28.8% (active) in [2]; 75.2% in test [3]; 89.9% in [4]; 86.8% in test [5]; 111% in test [6]. Moreover, the growth in test [7] was 92.1%; in test [8], 92.1%; in test [9], 82.7%; in test [10], 87%; in test [11], 30.8%; in [12], 89.4%. For the same molecule, the growth in test [13] is 99.7%; in [14], 71.6%; in [15], 49.3%; in [16] it was 94.4%; in test [17], 97.4%.

Consider `CN(C)c1ncnc2c1ccn2C1OC(CO)C(O)C1O` (stereo not given), for which the growth in [1] was 89.5%; in test [2] it was 83.7%; in test [3], 0.899% (active); in test [4], 39.5%; in [5] it was 33.3%; in [6], 33.7%. Also, the growth is -0.957% (active) in [7]; 25.9% in test [8]; 17.5% in test [9]; 1.88% (active) in test [10]; 57.3% in [12]; 62.3% in [13]. Further, the growth in test [14] was 36.3%; in [15], -7.76% (active); in test [18] it was 37%; in [16], 22.7%; in test [17], 84.1%.

For `COc1ccc(Nc2ncccc2C(=O)NCc2cn(Cc3cccc(Oc4ccccc4)c3)nn2)cc1`, the growth in test [1] was 30.8%; in [2], 55.4%; in test [3] it was 65.6%; in [4], 75.2%; in test [5], 71.1%; in test [6] it was 36.8%. The growth in test [7] is 53.5%; in [8], -4.73% (active); in test [9], 48.7%; in test [11] it was 50.5%; in [12] it was 53.1%; in test [13], -16.3% (active). For the same molecule, the growth in [14] was 24.6%; in [15], 20%; in test [18] it was 23.3%; in test [16], 41.7%; in [17], 20.2%.

For `CC(C)(C)N1CCC1C(N)=O` (stereo not given), the growth in [1] is 115%; in [2], 87.5%; in test [3], 102%; in [4] it was 48.7%; in test [5], 104%; in [6] it was 104%. Moreover, the growth is 265% in test [7]; 105% in test [8]; 111% in test [9]; -4.51% (active) in [10]; 99.5% in test [11]; 103% in test [13]. Moreover, the growth was 97.7% in [14]; 104% in test [15]; 77.4% in test [18]; 47% in test [16]; 99.2% in [17].

Regarding `CC(C)(C)n1cc(-c2ccnc(NCCNS(=O)(=O)c3ccc(C(F)(F)F)cc3)c2)c(-c2cccc(O)c2)n1`, the growth was 8.04% (active) in test [1]; 4.88% (active) in [2]; 58.5% in [3]; 72.2% in [4]; 50.5% in test [5]; 86.3% in test [6]. The growth was 71.4% in test [7]; 68.1% in test [8]; 47.3% in [9]; 56.7% in test [10]; 32.1% in test [11]; 63.3% in [13]. The growth in test [14] is 25.9%; in [15] it was 17.3%; in test [18], 29.5%; in test [16], -0.263% (active); in test [17], 41.8%.

Take `N#Cc1c(-c2ccccc2)nc(SCC(=O)N2CCN(c3ccccc3)CC2)[nH]c1=O`: the growth in test [1] is 90.6%; in [2] it was 95.7%; in test [3], 97.9%; in test [4], 98.5%; in test [5], 115%; in test [6] it was 101%. Moreover, the growth was 112% in test [7]; 111% in test [8]; 106% in [9]; 101% in test [10]; 99.4% in test [11]; 91.2% in [12]. The growth was 108% in test [13]; 111% in test [14]; 92.5% in test [18]; 103% in [16]; 106% in [17].

Turning to `COc1cc(Cn2cc3c(c2)-c2oncc2CC3)cc(OC)c1OC`, the growth in test [1] is 11.3%; in test [2], 22.8%; in test [3] it was 16.6%; in test [4] it was 41.2%; in test [5], 48%; in test [6] it was -5.27% (active). Also, the growth is 1.48% (active) in test [7]; -40.5% (active) in [8]; 7.08% (active) in test [9]; -13.9% (active) in test [10]; 36.7% in test [12]; -29.9% (active) in test [13]. The growth in test [14] was 27.1%; in [15], 13.2%; in test [18] it was 8.52% (active); in test [16], 12.1%; in test [17] it was 3.04% (active).

With `C/C=C/C1=CN2C(=O)c3cc(OC4OC(C)C(NC)C(C)(O)C4O)c(C)cc3N=C[C@@H]2C1` (stereo not given in full), the growth in test [1] is -11.8% (active); in [2], 4.62% (active); in test [3] it was 12.2%; in [4], 9.87% (active); in test [5], 6.47% (active); in [6], 3.83% (active). The growth in test [7] was -8.52% (active); in test [8], 0.104% (active); in test [9], -7.59% (active); in test [10] it was -7.51% (active); in [11] it was -4.57% (active); in test [12] it was -41.2% (active). Besides, the growth in test [13] was -63.1% (active); in [14], -0.311% (active); in test [18] it was 3.87% (active); in test [17], -41.4% (active).
